KB-V1 cytotox: qHTS assay for MDR1-selective chemotherapeutics: Primary screen using the drug-selected MDR subline cells KB-V1; KB-V1 MDR cells viability, CellTiter-Glo, 72 h; Potency, µM (series often up to 46.1 µM), usual class: cytotoxic; hit rate 3.4% among 400,000; AID 1347076, 2019; note: nearly all actives have a fitted effect of over 60% in size
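Cytotoxicity toward P-gp-expressing KB-V1 cells was determined as loss of CellTiter-Glo luminescence after 72 h at 37 degrees C. Compounds were tested in quantitative HTS format across a concentration range, with curves fitted to normalized data.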
HT1080-NT tox: qHTS for induction of synthetic lethality in tumor cells producing 2HG: qHTS for the HT-1080-NT fibrosarcoma cell line; Potency, µM (titrated, usually from 46.1 µM), for inactives: top-dose activity, negative = less viability, actives largely listed as cytotoxic; AID 686970, 2013; hit rate 1.6% among 360,000; HT-1080-NT fibrosarcoma viability, CellTiter-Glo ATP luminescence, 48 h;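 note: NT is the 2HG producing partner of a matched IDH1 knockdown line; 0% = DMSO-treated cells and -100% = media-only wells without cells; nearly all actives have a fitted effect of over 55% in size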
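750 cells/well, RPMI + 5% FBS; 2 h settle, compound pin-transfer, 48 h at 37 degrees C. CellTiter-Glo 10 min RT, luminescence. Normalized to DMSO and media-only wells.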
DT40 TDP1 CPT: qHTS for Inhibitors of human tyrosyl-DNA phosphodiesterase 1 (TDP1): qHTS in cells in presence of CPT; Potency, µM (series often up to 46.2 µM), for inactives: top-dose activity change, negative = growth inhibition, most hits filed as inhibitors; hit rate 12% among 420,000; chicken DT40 Tdp1-/-;hTDP1 cells + 20 nM CPT, ATP luminescence, 48 h; note: nearly all actives have a fitted effect of over 55% in size
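Chicken DT40 Tdp1-/- cells complemented with human TDP1, 400 cells/well, exposed to compounds plus 20 nM camptothecin for at least 48 h at 37 C; viability read as ATP content by CellTiter-Glo luminescence.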
TDP1 cell noCPT: qHTS for Inhibitors of human tyrosyl-DNA phosphodiesterase 1 (TDP1): qHTS in cells in absence of CPT; DT40 Tdp1-/- hTDP1 cells, no CPT, ATP luminescence, 48 h; Potency, µM (doses to about 46.2 µM), without a hit: at the top dose activity change, negative = growth inhibition, hits mostly inhibitors; hit rate 15% among 420,000; AID 686978, 2013; note: nearly all actives have a fitted effect of over 55% in size
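Readout: luminescence from CellTiter-Glo after 30 min in the dark at RT. Cells: DT40 Tdp1-/- with stable hTDP1, 400/well. Exposure: compounds alone, ≥48 hr, 37 °C.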
HT1080 IDH1KD tx: qHTS for induction of synthetic lethality in tumor cells producing 2HG: qHTS for the HT-1080-IDH1KD cell line; HT-1080 IDH1 knockdown viability, ATP luminescence, 48 h; Potency, µM (series often up to 46.1 µM), for inactives: at the top dose activity, negative = toxicity, hits mostly cytotoxic; hit rate 2% among 360,000; AID 686971, 2013;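 note: 0% = DMSO wells and -100% = cell-free medium wells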
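Using the IDH1-knockdown HT-1080 line run in the same batch and compound series as the NT line, viability after 48 h at 37 °C was determined by CellTiter-Glo luminescence and expressed as % activity.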
KB-3-1 tox: qHTS assay for MDR1-selective chemotherapeutics: Primary screen using the parental adenocarcinoma cell KB-3-1. KB-3-1 viability, CellTiter-Glo ATP luminescence, 72 h. hit rate 1.4% among 400,000. Potency, µM (titrated, usually from 46.1 µM), most hits filed as cytotoxic; note: nearly all actives have a fitted effect of over 60% in size
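Using CellTiter-Glo luminescence, growth of non-resistant KB-3-1 adenocarcinoma cells is assessed 72 h after pin-tool compound addition at 37 °C. Normalized responses across the concentration series yield fitted curves.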
Numbers without * were called inactive; i = inactive; u = inconclusive; x = no result given. Hits are enriched below; roughly 19% of the tested compounds scored in any of these assays. Calls come from the whole dose curve; as a rule, active = well fitted curve in the direction sought with a large enough effect; inconclusive = small, poorly fitted or top-dose-only effect, or another doubt; inactive = no such curve, though single readings can be large; an effect the other way counts as inactive or inconclusive. Unless noted, % is set by controls: 0 for no effect and ±100 for the full control effect; potency is the fitted concentration of half-maximal effect.

SMILES | KB-V1 cytotox | HT1080-NT tox | DT40 TDP1 CPT | TDP1 cell noCPT | HT1080 IDH1KD tx | KB-3-1 tox
CCN(CC)Cc1c[nH]c2ccccc12 | i | -16% | 10µM* | 16µM* | -20% | i
Cc1ccc(C(O)P(=O)(OCCC(C)C)c2ccc(N(C)C)cc2)cc1 (stereo not given) | i | -1% | u | -17% | 11% | i
Cc1nc2nc(SCC(=O)N3CCC4(CC3)OCCO4)nn2c(C)c1Cc1ccccc1 | 26µM* | 4% | 0% | -20% | 2% | u
CC(=Nc1ccc(F)cc1)c1c(O)n(C)c(=O)[nH]c1=O | u | 8% | 15% | -5% | 4% | i
COC(=O)C1=C(c2ccc(OCc3ccccc3)cc2)C[C@@H]2CC[C@H]1N2C(=O)NC1CCN(Cc2ccccc2)CC1 | i | u | 8.2µM* | 7.3µM* | u | u
CCCCC1(CN2CCCC2=O)C(=O)NC(=O)NC1=O | i | 24% | 10% | -4% | 13% | i
CP(=O)(Nc1ccc(Cl)cc1)c1nc2c(s1)CCCC2 (stereo not given) | i | 2% | u | u | -9% | i
CCn1nc(/C=C/c2ccccc2)nc2c(=O)n(C)c(=O)nc1-2 | u | 4.1µM* | 1.6µM* | 2.1µM* | 1.8µM* | 4.1µM*
COCCCNP1(=O)OCC(C)([N+](=O)[O-])CO1 (stereo not given) | i | 6% | -15% | -13% | 13% | i
Cc1ccc(NC(=O)c2cn(CCC#N)nc2-c2ccc3c(c2)OCCO3)c([N+](=O)[O-])c1 | u | 0% | u | 6.5µM* | 1% | i
Brc1ccc(C2N3CCCN23)cc1 (stereo not given) | i | 3% | 14% | -2% | 13% | i
COc1cc2c(cc1OC)-c1c(OC)c(OC)cc3c1C(C2)N(C)CC3 (stereo not given) | u | -1% | u | u | -3% | i
COC(=O)Cn1cc(/C=C2\C(=O)NC(=O)N(c3ccc(OC)cc3)C2=O)c2ccccc21 | i | 0% | u | 2.3µM* | -4% | i
CCCCNC(=O)CN1C(=O)CN=C(c2ccccc2)c2ccccc21 | u | 4% | -25% | u | 0% | i
CCCCNC(=O)c1cc(-c2cccnc2)nc2ccc(S(=O)(=O)NCCCC)cc12 | i | x | 21µM* | u | x | i
c1coc(CNCCc2c[nH]c3ccccc23)c1 | i | -17% | 5% | -23% | -18% | i
Cn1c(C(=O)N2CCN(c3nc4ccccc4s3)CC2)cc2sccc21 | i | -2% | 23µM* | u | -1% | i
CCOC(=O)C1(c2ccccc2)CCCN(C)CC1 (stereo not given) | x | x | -25% | -6% | x | x
CCN(CC(=O)Nc1ccc(C#N)c(Cl)c1)CC(=O)NC(C)(C)C | u | u | u | 23µM* | u | i
Cc1ccc(OC(=O)N(C)C[C@H]2OCc3cnnn3CCCC(=O)N([C@@H](C)CO)C[C@H]2C)cc1 | i | -5% | -4% | u | 2% | i
CN1C(=O)CCS(=O)(=O)C1c1ccc(Cl)cc1 (stereo not given) | x | x | 9% | 0% | x | x
O[C@H]1CCCC[C@H]1N1CCC(c2ccccc2)CC1 | x | x | -8% | -4% | x | x
O=C(c1cc2c(s1)CCCC2)N1CCC2(CC1)OCCO2 | i | -1% | -12% | u | 3% | i
O=C(Nc1sc2c(c1C(=O)Nc1ccc(Cl)cc1)CCCC2)c1cccs1 | i | x | 5.8µM* | 3.7µM* | x | i
CCOC(=O)c1ccc(NC(=O)CSc2ccc(-c3cccnc3)nn2)cc1 | i | -27% | u | u | -5% | i
SMILES | KB-V1 cytotox | HT1080-NT tox | DT40 TDP1 CPT | TDP1 cell noCPT | HT1080 IDH1KD tx | KB-3-1 tox
CC(C)N1C(=O)/C(=C/C=C/c2ccco2)C(=O)N(Cc2ccco2)C1=O | u | u | 16µM* | 15µM* | u | u
CN1[C@@H]2CC[C@H]1CC(OC(c1ccc(F)cc1)c1ccc(F)cc1)C2 (stereo not given in full) | x | x | 6.7µM* | 9.4µM* | x | x
CCn1nc(-c2cccs2)nc2c(=O)n(C)c(=O)nc1-2 | u | 3.3µM* | 0.58µM* | 1.2µM* | 2.6µM* | u
COc1ccc(C(C)(C)C)cc1NC(=O)CCCn1c(=O)oc2ccccc21 | i | -2% | -24% | u | -13% | i
CCCCNC(=O)c1c(N)n(Cc2ccc3c(c2)OCO3)c2nc3ccccc3nc12 | i | -2% | 29µM* | u | 2% | i
O=P1(NCCCl)OCCCN1CCCl (stereo not given) | i | -5% | -22% | 5% | 16% | i
COc1cc(CN2CCN(C(=O)Cc3ccccc3)CC2)cc(OC)c1OC | i | 18% | 1% | 0% | 13% | i
Cc1ccccc1-c1ccc2c(c1)CNCc1cnnn1-2 | i | u | -22% | u | 6% | i
CCOc1cc2c(cc1OCC)-n1cccc1C(c1ccc(C)cc1C)NC2 (stereo not given) | u | u | u | u | 21µM* | u
